# Measured values as given in PubChem BioAssay (Tox21).
# Results filed as inconclusive are left out. Where a call stands in place of a potency, no number is given. A number with no mark means an inactive call. Active and inactive are the calls of the source. Unless noted, the call rests on the fitted dose curve; in most records, active means well fitted curve in the direction sought with a large enough effect in the repeat runs; inconclusive means weak or mixed curves; inactive means no such curve, though single readings can be large; an effect the other way counts as inactive or inconclusive.
# Key:
# [1] = target: Luciferin 4-monooxygenase (Photinus pyralis) (UniProt P08659); assay: qHTS assay to identify small molecule inhibitors of firefly luciferase (AID 1224835); further: nearly all actives have a fitted effect of over 25% in size; further: potency means the concentration at half of the fitted maximal effect; on activity change, negative = inhibition: series mostly up to about 120 µM
# Luciferin 4-monooxygenase (Photinus pyralis), sequence (P08659 whole entry, looked up): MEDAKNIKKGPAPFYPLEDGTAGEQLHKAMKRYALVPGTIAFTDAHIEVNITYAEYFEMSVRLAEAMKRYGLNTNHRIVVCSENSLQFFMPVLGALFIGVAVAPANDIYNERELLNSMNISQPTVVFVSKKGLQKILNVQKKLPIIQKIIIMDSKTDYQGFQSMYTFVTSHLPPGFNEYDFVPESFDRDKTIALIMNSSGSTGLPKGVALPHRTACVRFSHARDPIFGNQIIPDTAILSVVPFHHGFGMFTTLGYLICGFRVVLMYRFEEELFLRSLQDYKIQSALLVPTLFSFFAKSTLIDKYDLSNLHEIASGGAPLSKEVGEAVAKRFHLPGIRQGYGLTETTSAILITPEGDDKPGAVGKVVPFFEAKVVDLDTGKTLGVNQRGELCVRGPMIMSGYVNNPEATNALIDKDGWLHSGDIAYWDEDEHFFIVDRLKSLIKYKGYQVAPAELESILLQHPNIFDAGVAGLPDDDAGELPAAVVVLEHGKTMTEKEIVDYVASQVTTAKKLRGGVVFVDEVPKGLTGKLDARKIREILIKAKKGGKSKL
# Method in brief: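 Inhibition of purified Photinus luciferase is measured by luminescence. Substrate levels (D-luciferin, ATP) sit at their KM values. Each compound is tested in a concentration series.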
# [2] = qHTS assay to identify small molecule agonists of the constitutive androstane receptor (CAR) signaling pathway - cell viability counter screen (AID 1224836); further: series mostly up to about 92 µM; nearly all actives have a fitted effect of over 45% in size
# Method in brief: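 Viability read-out: CellTiter-Fluor fluorescence after 23 h compound exposure at 37 C/5% CO2 in double-stable HepG2-CYP2B6-hCAR cells, with PK11195 present at 0.75 uM final; compounds tested in 15-point titration.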
# [3] = qHTS assay to identify small molecule antagonists of the constitutive androstane receptor (CAR) signaling pathway - cell viability counter screen (AID 1224837); further: series mostly up to about 92 µM; nearly all actives have a fitted effect of over 45% in size
# Method in brief: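 Read-out: CellTiter-Fluor fluorescence after 23 hr at 37 C/5% CO2. Cells: HepG2 double-stable for hCAR and CYP2B6-2.2kb. Compounds tested at 15 concentrations in the presence of CITCO, final concentration 50 nM.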
# [4] = target: Nuclear receptor subfamily 1 group I member 3 (Homo sapiens) (UniProt Q14994); assay: qHTS assay to identify small molecule antagonists of the constitutive androstane receptor (CAR) signaling pathway (AID 1224838);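 further: HepG2 cells stably expressing hCAR with CYP2B6 luciferase reporter stimulated by CITCO; nearly all actives have a fitted effect of over 40% in size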; further: potency means the concentration at half of the fitted maximal effect
# Nuclear receptor subfamily 1 group I member 3 (Homo sapiens), sequence (Q14994 whole entry, looked up): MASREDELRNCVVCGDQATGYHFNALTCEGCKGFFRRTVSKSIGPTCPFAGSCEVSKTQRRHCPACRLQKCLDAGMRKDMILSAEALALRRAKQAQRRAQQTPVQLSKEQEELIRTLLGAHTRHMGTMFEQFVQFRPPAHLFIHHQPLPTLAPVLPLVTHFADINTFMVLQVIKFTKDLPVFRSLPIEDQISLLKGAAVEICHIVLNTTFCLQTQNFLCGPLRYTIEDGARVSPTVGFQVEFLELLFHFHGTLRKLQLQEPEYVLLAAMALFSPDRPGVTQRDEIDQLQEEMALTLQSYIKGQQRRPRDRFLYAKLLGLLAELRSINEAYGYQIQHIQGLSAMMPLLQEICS
# Method in brief: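 Read-out: ONE-Glo luciferase luminescence after 30 min at room temperature. HepG2-CYP2B6-hCAR double-stable cells, compounds in 15-point titration plus 50 nM CITCO final, 24 h at 37 C/5% CO2.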
# [5] = target: Nuclear receptor subfamily 1 group I member 3 (Homo sapiens) (UniProt Q14994); assay: qHTS assay to identify small molecule agonists of the constitutive androstane receptor (CAR) signaling pathway (AID 1224839); further: nearly all actives have a fitted effect of over 15% in size; further: potency means the concentration at half of the fitted maximal effect;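 on activation: HepG2 cells stably carrying human CAR and a CYP2B6 luciferase reporter; series mostly up to about 92 µM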
# Method in brief: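 Luminescence read-out (ONE-Glo, 30 min, room temperature) from double-stable HepG2-CYP2B6-hCAR cells exposed 24 h to 15-point compound series in presence of 0.75 uM PK11195 final.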
# [6] = qHTS assay to identify small molecule antagonists of the estrogen related receptor signaling pathway with the pleiotropic PPARgamma coactivator (PGC) from Tox21 10K library - cell viability counter screen (AID 1224840; active means well fitted cell-killing curve with a large enough effect in the repeat runs, not every such curve was filed as active; further: nearly all actives have a fitted effect of over 40% in size)
# Method in brief: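 Fluorescence read-out of CellTiter-Fluor viability reagent, added after cells had been exposed to compound in DMSO for 17.5 h at 37 C; 30 min development at 37 C/5% CO2. Cells: PGC/ERR line, 2,000/well.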
# [7] = qHTS assay to identify small molecule antagonists of the estrogen related receptor signaling pathway with the pleiotropic PPARgamma coactivator (PGC) from Tox21 10K library (AID 1224841; call rule not given here; further: actives are mostly falling curves and most rising ones were filed inactive; nearly all actives have a fitted effect of over 50% in size; further: potency means the concentration at half of the fitted maximal effect; on activity, negative = inhibition: series mostly up to about 92 µM)
# Method in brief: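 Luminescence read-out (One-Glo luciferase reagent, 30 min at room temperature) from PGC/ERR cells exposed to DMSO-dissolved test compounds for 18 h at 37 C; cells, 2,000 per well, had been preincubated 6 h before compound transfer.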
# [8] = qHTS assay to identify small molecule agonists of the estrogen related receptor signaling pathway with the pleiotropic PPARgamma coactivator (PGC) from Tox21 10K library (AID 1224842); further: nearly all actives have a fitted effect of over 15% in size
# Method in brief: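 Luminescence from One-Glo (30 min, room temperature) measured after PGC/ERR cells had 18 h at 37 C with pinned compound (23 nL in DMSO). Cells had been seeded at 2,000 per well and pre-incubated 6 h.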
# [9] = qHTS assay to identify small molecule agonists of the hypoxia (HIF-1) signaling pathway - cell viability counter screen (AID 1224844; calls by dose curve; further: nearly all actives have a fitted effect of over 50% in size)
# Method in brief: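 CellTiter-Glo luminescence read-out, 30 min RT, taken in the same wells as the beta-lactamase HRE reporter assay; HRE-bla ME-180 cells, 0.5% dialyzed FBS, 17 hr compound treatment at 37C, 5% CO2.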
# [10] = target: Thyrotropin receptor (Homo sapiens) (UniProt P16473); assay: qHTS assay to identify small molecule agonists of the thyroid stimulating hormone receptor (TSHR) signaling pathway (AID 1224843; calls by dose curve; further: nearly all actives have a fitted effect of over 45% in size)
# Thyrotropin receptor (Homo sapiens), sequence (P16473 whole entry, looked up): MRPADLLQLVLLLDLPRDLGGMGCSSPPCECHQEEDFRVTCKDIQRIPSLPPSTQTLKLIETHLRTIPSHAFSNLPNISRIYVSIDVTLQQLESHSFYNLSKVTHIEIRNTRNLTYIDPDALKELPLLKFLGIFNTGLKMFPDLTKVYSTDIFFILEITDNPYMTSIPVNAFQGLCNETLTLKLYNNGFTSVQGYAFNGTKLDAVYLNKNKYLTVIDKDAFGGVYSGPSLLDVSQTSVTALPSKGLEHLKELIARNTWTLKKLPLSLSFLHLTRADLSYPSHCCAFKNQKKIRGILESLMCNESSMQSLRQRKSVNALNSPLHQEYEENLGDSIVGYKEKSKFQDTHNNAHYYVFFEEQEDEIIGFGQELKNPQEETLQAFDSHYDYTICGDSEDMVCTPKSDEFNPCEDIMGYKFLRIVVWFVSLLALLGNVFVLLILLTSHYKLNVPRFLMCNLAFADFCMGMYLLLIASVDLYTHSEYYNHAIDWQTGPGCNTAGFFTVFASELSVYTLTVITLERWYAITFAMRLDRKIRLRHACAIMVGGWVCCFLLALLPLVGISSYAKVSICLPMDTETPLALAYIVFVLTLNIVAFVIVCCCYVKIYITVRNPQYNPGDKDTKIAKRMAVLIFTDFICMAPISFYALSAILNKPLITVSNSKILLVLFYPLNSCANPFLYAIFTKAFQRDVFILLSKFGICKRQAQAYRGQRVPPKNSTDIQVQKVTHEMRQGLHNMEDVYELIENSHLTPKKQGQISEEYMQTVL
# Method in brief: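 A cell-based cAMP HTRF format was run in TSHR-transfected HEK293 cells, 800 per well. Treatment: 30 min, room temperature. Detection: 1 h with labelled cAMP and anti-cAMP cryptate. Concentration-response over 15 points, three replicates.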
structure (smiles),measurement,setting,value
CC(C)OCC1CO1 (stereo not drawn),Potency,[1],inactive
same,Potency,[2],inactive
same,Potency,[3],inactive
same,Potency,[4],inactive
same,Potency,[5],inactive
same,Potency,[6],inactive
same,Potency,[7],inactive
same,Potency,[8],inactive
same,Potency,[9],inactive
CCCCCCCCSCCO,Potency,[1],71 µM (active)
same,Potency,[2],inactive
same,Potency,[3],inactive
same,Potency,[4],inactive
same,Potency,[5],inactive
same,Potency,[6],inactive
same,Potency,[8],inactive
same,Potency,[10],inactive
same,Potency,[9],inactive
O=C(CCCN1CCC(O)(c2ccc(Br)cc2)CC1)c1ccc(F)cc1,Potency,[1],inactive
same,Potency,[2],inactive
same,Potency,[3],inactive
same,Potency,[4],33.5 µM (active)
same,Potency,[5],inactive
same,Potency,[6],inactive
same,Potency,[10],inactive
same,Potency,[9],inactive
CCOC(=O)c1ccccc1OC,Potency,[1],inactive
same,Potency,[2],inactive
same,Potency,[3],inactive
same,Potency,[4],inactive
same,Potency,[5],inactive
same,Potency,[6],inactive
same,Potency,[8],inactive
same,Potency,[10],inactive
same,Potency,[9],inactive
Nc1c(I)cc(I)c(C(=O)N(CCC(=O)O)c2ccccc2)c1I,Potency,[1],inactive
same,Potency,[2],inactive
same,Potency,[3],inactive
same,Potency,[4],inactive
same,Potency,[5],inactive
same,Potency,[6],inactive
same,Potency,[9],inactive
CC(C)c1nnc2ccc(-c3ocnc3-c3cc(F)ccc3F)cn12,Potency,[1],inactive
same,Potency,[2],inactive
same,Potency,[3],inactive
same,Potency,[4],inactive
same,Potency,[5],48.6 µM (active)
same,Potency,[6],inactive
same,Potency,[8],inactive
same,Potency,[10],inactive
same,Potency,[9],inactive
CC(C)CCCCCOC(=O)CCCCC(=O)OCCCCCC(C)C,Potency,[1],inactive
same,Potency,[2],inactive
same,Potency,[3],inactive
same,Potency,[4],inactive
same,Potency,[5],inactive
same,Potency,[6],inactive
same,Potency,[7],inactive
same,Potency,[9],inactive
C=CC(C)(O)CCCC(C)CCCC(C)CCCC(C)C (stereo not drawn),Potency,[1],inactive
same,Potency,[2],inactive
same,Potency,[3],inactive
same,Potency,[4],inactive
same,Potency,[5],inactive
same,Potency,[6],inactive
same,Potency,[10],inactive
same,Potency,[9],inactive
Oc1cc(O)c(Cl)cc1Cl,Potency,[1],inactive
same,Potency,[2],inactive
same,Potency,[3],inactive
same,Potency,[4],inactive
same,Potency,[5],inactive
same,Potency,[6],inactive
same,Potency,[7],inactive
same,Potency,[8],inactive
same,Potency,[10],inactive
same,Potency,[9],inactive
CCCCCCCCCCCC[N+](C)(C)CC(=O)[O-],Potency,[1],inactive
same,Potency,[2],inactive
same,Potency,[3],inactive
same,Potency,[4],inactive
same,Potency,[5],inactive
same,Potency,[6],inactive
same,Potency,[10],inactive
same,Potency,[9],inactive
c1ccc(COCc2ccccc2)cc1,Potency,[1],inactive
same,Potency,[2],inactive
same,Potency,[3],inactive
same,Potency,[4],inactive
same,Potency,[5],inactive
same,Potency,[6],inactive
same,Potency,[7],inactive
same,Potency,[10],inactive
same,Potency,[9],inactive
CN1C(=O)CC(C)(c2ccccc2)C1=O (stereo not drawn),Potency,[1],inactive
same,Potency,[2],inactive
same,Potency,[3],inactive
same,Potency,[4],inactive
same,Potency,[5],inactive
same,Potency,[6],inactive
same,Potency,[7],inactive
same,Potency,[10],inactive
same,Potency,[9],inactive
Cc1nc2ccccc2s1,Potency,[1],inactive
same,Potency,[2],inactive
same,Potency,[3],inactive
same,Potency,[4],inactive
same,Potency,[5],inactive
same,Potency,[6],inactive
same,Potency,[7],48.9 µM (active)
same,Potency,[10],inactive
same,Potency,[9],inactive
COc1ccc(C(=O)c2cccc(O)c2)c(OC)c1,Potency,[1],inactive
same,Potency,[2],inactive
same,Potency,[3],inactive
same,Potency,[4],inactive
same,Potency,[5],inactive
same,Potency,[6],inactive
same,Potency,[9],inactive
CCCCC(=O)O[C@]1(C(=O)CO)CC[C@H]2[C@@H]3CCC4=CC(=O)CC[C@]4(C)[C@H]3[C@@H](O)C[C@@]21C,Potency,[1],inactive
same,Potency,[2],inactive
same,Potency,[3],inactive
same,Potency,[4],inactive
same,Potency,[5],inactive
same,Potency,[6],inactive
same,Potency,[7],inactive
same,Potency,[8],inactive
same,Potency,[10],inactive
same,Potency,[9],inactive
CC1C2CC(CC2C2CCCC(O)C2)C1(C)C (stereo not drawn),Potency,[1],inactive
same,Potency,[2],inactive
same,Potency,[3],inactive
NC(=O)Nc1ccc(Cl)c(Cl)c1,Potency,[1],inactive
same,Potency,[2],inactive
same,Potency,[3],inactive
same,Potency,[4],inactive
same,Potency,[5],inactive
same,Potency,[6],inactive
same,Potency,[8],inactive
same,Potency,[9],inactive
C=CCOC(=O)/C=C\C(=O)OCC=C,Potency,[1],inactive
same,Potency,[2],inactive
same,Potency,[3],inactive
same,Potency,[4],inactive
same,Potency,[5],inactive
same,Potency,[6],inactive
same,Potency,[10],inactive
same,Potency,[9],inactive
Cc1cnc(C)c(C)n1,Potency,[1],inactive
same,Potency,[2],inactive
same,Potency,[3],inactive
same,Potency,[4],inactive
same,Potency,[5],inactive
same,Potency,[6],inactive
same,Potency,[10],inactive
same,Potency,[9],inactive
CCCC1C(CC)=CC(CC)=CN1c1ccccc1 (stereo not drawn),Potency,[1],inactive
same,Potency,[2],inactive
same,Potency,[3],inactive
same,Potency,[4],inactive
same,Potency,[5],19.3 µM (active)
same,Potency,[6],inactive
same,Potency,[7],34.4 µM (active)
same,Potency,[10],inactive
same,Potency,[9],inactive
COC(=O)[C@@H]1CC2=CC(=O)CC[C@]2(C)[C@@]23O[C@@H]2C[C@@]2(C)[C@@H](CC[C@@]24CCC(=O)O4)[C@H]13,Potency,[1],inactive
same,Potency,[2],inactive
same,Potency,[3],inactive
same,Potency,[4],inactive
same,Potency,[5],inactive
same,Potency,[6],inactive
same,Potency,[10],inactive
same,Potency,[9],inactive
CC1CN(c2cc3c(cc2F)c(=O)c(C(=O)O)cn3-c2ccc(F)cc2F)CCN1 (stereo not drawn),"activity change, negative = inhibition",[1],1.15% [at 10.5 µM]
same,"viability change, negative = cytotoxic",[2],-1.43% [at 8.39 µM]
same,"activity change, negative = cytotoxicity",[3],6.26% [at 8.39 µM]
same,"activity, negative = inhibition",[4],9.29% [at 8.39 µM]
same,activation,[5],-1.5% [at 8.39 µM]
same,"viability change, negative = cytotoxic",[6],0.948% [at 8.39 µM]
same,activation,[10],-2.32% [at 8.39 µM]
same,"activity change, negative = cytotoxicity",[9],5.19% [at 6.97 µM]
CC(C)C(=O)O,Potency,[1],inactive
same,Potency,[2],inactive
same,Potency,[3],inactive
same,Potency,[4],inactive
same,Potency,[5],inactive
same,Potency,[6],inactive
same,Potency,[9],inactive
Cc1cc(O)c(C(C)C)cc1Cl,Potency,[1],inactive
same,Potency,[2],inactive
same,Potency,[3],inactive
same,Potency,[4],inactive
same,Potency,[5],inactive
same,Potency,[6],inactive
same,Potency,[10],inactive
same,Potency,[9],inactive
C[N+](C)(C)CCOC(N)=O,Potency,[1],inactive
same,Potency,[2],inactive
same,Potency,[3],inactive
same,Potency,[4],inactive
same,Potency,[5],inactive
same,Potency,[6],inactive
same,Potency,[9],inactive
